Screening results deposited in PubChem BioAssay by National Center for Advancing Translational Sciences (NCATS).
CCT modulator: High-Throughput Screening for Modulators of Cytosolic Chaperonin Activity; purified chaperonin ATPase assay, HTRF ADP detection, 30 min; activity change, % (no concentration beside the values), hits read low; 0.3% of 360,000 active; AID 651819, 2012; in the data active = activity change below about -30%
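Nucleotide hydrolysis assay: TRiC at 20–40 nM final (set by batch activity) with 10 uM ATP, 30 min at 37 °C, in presence of 76 uM compound. Detection by competitive ADP HTRF, 30 min ambient.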
VDR inhibitor: Inhibitors of the vitamin D receptor (VDR): qHTS; Vitamin D3 receptor (Homo sapiens), P11473; VDR-SRC2-3 peptide fluorescence polarization, 2 h; Potency, µM, without a hit: max response, negative = inhibition, most hits filed as inhibitors; 0.93% of 400,000 active; AID 504847, 2011; also: potency is read from the fitted curve at half-maximal effect
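Signal is fluorescence polarization, reporting how far test compounds block the interaction of VDR with the SRC2-3 coregulator peptide after a 2 h room-temperature incubation.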
Sfp PPTase inh: qHTS Assay for Inhibitors of Bacillus subtilis Sfp phosphopantetheinyl transferase (PPTase) | Biochemical Sfp PPTase activity, qHTS | Potency, µM, for inactives: largest response in the series, negative = inhibition, most hits filed as inhibitors | 3.5% of 310,000 active | AID 1490, 2009;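 also: the enzyme is Sfp with the accession as filed and its product quenches rhodamine fluorescence; potency is read from the fitted curve at half-maximal effect; 0% = enzyme reaction without inhibitor and -100% = no enzyme wells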
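Sfp 15 nM + cpd, 15 min RT; start w/ rhodamine-CoA 5 uM, BHQ-2-YbbR 12.5 uM (final); 50 mM Hepes pH 7.6, 10 mM MgCl2, 0.01% NP-40, 0.01% BSA; read 525/598 nm at 0 and 30 min.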
Mm-Cpn inhibitor: Inhibitors of TCP-1 ring complex (TRiC) of Methanococcus maripaludis (MmCpn): qHTS | Chaperonin Mm-Cpn (Methanococcus maripaludis) | purified Mm-Cpn ATPase, ADP Transcreener TR-FRET | Potency, µM (top dose mostly 76.9 µM), inactives show at the top dose activity, negative = inhibition, usual class: inhibitors | 0.031% of 330,000 active; also: potency is read from the fitted curve at half-maximal effect; nearly all actives have a fitted effect of over 80% in size
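ATPase read-out: TR-FRET ADP immunoassay (anti-ADP Eu cryptate vs ADP-d2), ex 320 nm, em 590/665 nm; signal drops as ADP forms. Enzyme 25 nM, ATP 10 uM, 30 min at 37°C after 10 min compound preincubation.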
PLK1 PBD inh: qHTS for Inhibitors of PLK1-PDB (polo-like kinase 1 - polo-box domain): Primary Screen; Serine/threonine-protein kinase PLK1 (Homo sapiens), P53350; Plk1 PBD binding of FITC phosphopeptide, fluorescence polarization; Potency, µM, inactives show max response, negative = inhibition, most hits filed as inhibitors; 2.8% of 360,000 active; AID 720504, 2013; also: potency is read from the fitted curve at half-maximal effect; series mostly up to about 57 µM; nearly all actives have a fitted effect of over 65% in size
Target sequence (P53350 whole entry, looked up, the tested form may be a part): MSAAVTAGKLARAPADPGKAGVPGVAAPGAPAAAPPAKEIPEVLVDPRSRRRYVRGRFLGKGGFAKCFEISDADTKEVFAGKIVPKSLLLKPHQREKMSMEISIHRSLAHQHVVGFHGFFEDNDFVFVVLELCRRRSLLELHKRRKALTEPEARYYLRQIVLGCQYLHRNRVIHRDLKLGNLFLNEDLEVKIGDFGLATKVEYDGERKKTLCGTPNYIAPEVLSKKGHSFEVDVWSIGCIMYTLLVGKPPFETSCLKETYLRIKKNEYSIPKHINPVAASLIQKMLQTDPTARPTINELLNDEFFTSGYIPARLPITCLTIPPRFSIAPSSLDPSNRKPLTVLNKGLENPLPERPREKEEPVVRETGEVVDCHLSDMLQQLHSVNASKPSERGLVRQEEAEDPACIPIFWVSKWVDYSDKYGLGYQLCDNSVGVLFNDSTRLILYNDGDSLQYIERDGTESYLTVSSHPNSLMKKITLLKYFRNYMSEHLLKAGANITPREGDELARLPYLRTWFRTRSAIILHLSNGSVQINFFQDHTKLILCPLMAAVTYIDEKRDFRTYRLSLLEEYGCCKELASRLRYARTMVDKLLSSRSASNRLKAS
G9a block: qHTS Assay for Inhibitors of Histone Lysine Methyltransferase G9a. Histone-lysine N-methyltransferase EHMT2 (Homo sapiens), Q96KQ7. G9a H3K9 monomethylation, AlphaScreen, 2 h. Potency, µM (doses to about 102 µM), inactives show top-dose activity, negative = inhibition, actives largely listed as inhibitors. 8.8% of 350,000 active. AID 504332, 2011; also: potency is read from the fitted curve at half-maximal effect; nearly all actives have a fitted effect of over 75% in size
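Compounds were preincubated with 20 nM G9a for 15 min, after which biotinylated H3K9 peptide (500 nM) and SAM (20 uM) started a 2 h room-temperature reaction. Monomethylated product was quantified by antibody-based AlphaScreen chemiluminescence.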
* hit, by the source's call; ? = inconclusive; / = no result shown; ! = not active in a repeat; [ ] = remark or other dose. Compounds with a hit are over-represented: about 10% of the library has one in this group of screens. Unless noted, calls follow the shape of the dose curve; as a rule, active = well fitted curve in the direction sought with a large enough effect; inconclusive = small, poorly fitted or top-dose-only effect, or another doubt; inactive = no such curve, though single readings can be large; an effect the other way counts as inactive or inconclusive. Unless noted, % is scaled to controls: 0 for no effect and ±100 for the full control effect.

SMILES | CCT modulator | VDR inhibitor | Sfp PPTase inh | Mm-Cpn inhibitor | PLK1 PBD inh | G9a block
CC(=O)c1sc(C(=O)O)c(-c2ccco2)c1-c1ccco1 | 0 | -23% | 18µM* | -8% | ? | /
COc1ccc(-c2nnc(SCC(=O)c3ccc(NC(C)=O)cc3)o2)cc1OC | / | 6% | / | / | / | 1%[59 µM]
Cc1ccc(C(=O)COC(=O)C(CC(C)C)NC(=O)C2CCC(C)CC2)cc1 (stereo not given) | / | -9% | / | / | / | -23%[59 µM]
Cc1ccc(NC(=O)C2Cc3ccccc3N2C(=O)c2ccccc2)cc1Cl (stereo not given) | / | 8% | / | / | / | 9%[12.7 µM]
O=C1N=C(N2CCOCC2)S/C1=C/c1ccc(-c2ccc(F)cc2)o1 | 2 | -5% | -4% | 0% | -4% | /
Cc1ccc(N2C(=O)CSC23C(=O)Nc2ccccc23)cc1F (stereo not given) | / | 11% | / | / | / | -3%[59 µM]
COc1cc(O)c(C(CC(=O)N2CCN(c3ccccc3)CC2)c2ccc(N(C)C)cc2)c(OC)c1 (stereo not given) | -2 | -16% | 89µM*! | 0% | -11% | ?
O=C(COc1ccc(F)cc1)Nc1nc2c(s1)CCCC2 | -3 | 12% | -3% | 1% | -13% | -14%
N#Cc1cc([N+](=O)[O-])c(-n2nnc3ccccc32)c([N+](=O)[O-])c1 | -1 | ? | 9% | 1% | 11µM* | ?
COc1cccc(N2CC(C(=O)Nc3nnc(SCC(=O)NC4CCCC4)s3)CC2=O)c1 (stereo not given) | 1 | 3% | ? | 1% | -23% | 32µM*
COCC(=O)Nc1nc2ccccc2s1 | 1 | 3% | 12% | / | -3% | 10%[59 µM]
CC(C)N(Cc1cnn(C)c1)Cc1nc(COc2ccccc2)no1 | -2 | -13% | 8% | 0% | 21µM* | 4%
O=C(CN1CCOc2ccccc21)NCc1ccco1 | -2 | -7% | ? | 0% | -14% | ?
CC1CCc2[nH]c3ccc(C(=O)NCC4CCCO4)cc3c2C1 (stereo not given) | 0 | 1% | / | 0% | 1% | 45µM*
Cc1ccc(C)c(N2CCN(S(=O)(=O)c3ccc(-c4coc(C)n4)cc3)CC2)c1 | / | -3% | / | / | / | -10%[59 µM]
CCc1ccc(C(=O)NC(=S)Nc2ccc(N3CCOCC3)cc2)cc1 | -1 | -34% | 1% | 0% | -3% | 6.3µM*
Cc1ccsc1C1C=C(c2cccc(Br)c2)Nc2ncnn21 (stereo not given) | -3 | -5% | 45µM* | -9% | -29% | 10µM*
CCN(CC)S(=O)(=O)c1cccc(C(=O)N[C@H](C(=O)Nc2nc3ccccc3s2)C(C)C)c1 | 2 | -11% | 6% | -1% | 1% | 3%
COC(=O)[C@@]1(Cc2ccc(OC)cc2)[C@H]2c3cc(C(=O)N(C)C)n(CCN4CNCC4=O)c3C[C@H]2CN1C(=O)c1ccccc1 | / | / | 14% | / | / | /
C=C1CCC[C@]2(C)C[C@H]3OC(=O)[C@H](CNCCc4ccccc4OC)C3CC12 (stereo not given in full) | / | -15% | 56µM* | / | / | /
Cc1ccc(C(=O)O)cc1NC(=S)NC(=O)c1ccc([N+](=O)[O-])cc1Cl | 1 | -20% | ? | -1% | -16% | ?
CN1CCc2c(sc(NC(=O)c3ccc(S(=O)(=O)N4CCOCC4)cc3)c2C(N)=O)C1 | -2 | -1% | 20% | -3% | -2% | 40µM*
Fc1ccc(NC(=S)NN=C2CCCCCC2)cc1 | 0 | -4% | -29% | 0% | -2% | 35µM*
COc1ccc(C(=O)CCS(=O)(=O)c2ccc(C)cc2)cc1 | 1 | ? | -3% | 1% | 11µM* | -9%
CC(Sc1cccc[n+]1[O-])C(=O)Nc1ccc(Oc2ccccc2)cc1 (stereo not given) | 0 | -8% | 2% | 1% | ? | 40µM*
SMILES | CCT modulator | VDR inhibitor | Sfp PPTase inh | Mm-Cpn inhibitor | PLK1 PBD inh | G9a block
COc1ccc(C2NC(=O)N(C)C3=C2C(=O)N(c2ccc(F)cc2)C3)cc1 (stereo not given) | / | -1% | / | / | / | 10%[59 µM]
CCCOC(=O)c1cc(-c2ccc(/C=C3/C(=O)N(C)C(=O)C(C#N)=C3C)o2)ccc1Cl | 1 | 50µM* | / | / | 19µM* | /
CCn1c(=O)c2cc(C(=O)Nc3cccc(C(F)(F)F)c3)sc2c2ccccc21 | / | -14% | / | / | / | -3%[59 µM]
Cc1[nH]n(-c2ccccc2)c(=O)c1C(C[N+](=O)[O-])c1ccc(Cl)cc1 (stereo not given) | -1 | ? | -6% | -1% | 12µM* | ?
COc1ccccc1CNC(=O)Cc1csc2nc(-c3ccc(Cl)cc3)cn12 | / | 6% | / | / | / | 9%[59 µM]
Cc1cc(C)c(S(=O)(=O)N(C)CC(=O)N2CCCC2)c(C)c1 | -1 | / | / | / | 8% | /
COc1cccc(Nc2nc(NCC3CCCO3)c3ccccc3n2)c1 (stereo not given) | -1 | -15% | 25µM* | -5% | -7% | 45µM*
COc1ccc(C2CC(=O)N3CN(C4CCCCC4)CSC3=C2C#N)c(OC)c1 (stereo not given) | / | ? | / | / | / | 2.5µM*
CCCC(c1nnnn1CC(=O)OCC)N(Cc1cc2c(C)cc(C)cc2[nH]c1=O)C1CCCC1 (stereo not given) | -2 | 1% | -13% | -1% | 1% | 28µM*
O=C(NCc1ccco1)c1cccnc1-c1nc2ccccc2s1 | 0 | ? | 22µM* | -1% | 24µM* | ?
COc1ccc(-c2cc(-c3ccc(OC)cc3)[nH]n2)cc1 | -2 | -5% | -15% | 0% | 0% | 6%[59 µM]
O=Nc1ccc2oc(=O)ccc2c1 | / | 13µM* | / | / | / | 2.2µM*
CC(=O)Oc1ccc(C(=O)[C@H]2[C@H]3C(=O)N(c4ccc(C)cc4C)C(=O)[C@H]3[C@@H]3C=CC=NN32)cc1 | -3 | 8% | 50µM* | -1% | -17% | 3.5µM*
Cc1cc(-c2ccc(C)c(S(=O)(=O)N3CC(=O)Nc4ccccc43)c2)on1 | -35* | -9% | 18% | 0% | -4% | 14%
CCN(CC)c1nc2c(S(=O)(=O)c3cccc(Cl)c3)nnn2c2ccsc12 | / | -8% | / | / | / | -3%[59 µM]
O=C(O)c1ccc(Nc2nc(-c3ccccc3)nc3ccccc23)cc1 | 0 | 79µM* | 2% | -3% | 19µM* | ?
Oc1ccc2ccccc2c1CNc1cnc2ccccc2c1 | -6 | -46% | 28µM* | -7% | 3.4µM* | 1.4µM*
CCOC(=O)CNc1oc(-c2ccccc2)nc1-c1ccccc1 | / | ? | 0% | / | / | /
CN(C)CCN1C(=O)C(=O)/C(=C(/O)c2ccc(S(=O)(=O)N3CCOCC3)cc2)C1c1ccc(F)cc1 (stereo not given) | 1 | -5% | 5% | -1% | 2% | 52%
CCOc1cc(C2c3c(-c4cc(C)ccc4O)n[nH]c3C(=O)N2CCCOC(C)C)ccc1O (stereo not given) | / | 9% | / | / | / | -23%[59 µM]
